Values joined by “and” are separate entries in the source; they are usually repeats but may differ in a detail not shown here. Equal values may be shown once. A number with no mark means an inactive call. Results filed as inconclusive are left out. A call without a number means that no potency is given here. Active and inactive are the calls of the source. Unless noted, the call rests on the fitted dose curve; in most records, active means well fitted curve in the direction sought with a large enough effect; inconclusive means small, poorly fitted or top-dose-only effect, or another doubt; inactive means no such curve, though single readings can be large; an effect the other way counts as inactive or inconclusive.
Legend:
[1] = target: Mitogen-activated protein kinase 10 (Mus musculus) (UniProt Q61831); assay: JNK3 AlphaScreen Assay (AID 530; active means well fitted curve in either direction with a large enough effect, not every such curve was filed as active;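 further: kinase came from lysate of stimulated human HepG2 cells; signal reports phosphorylation of biotinylated GST-cJun 1-79 at Ser73 with 10 µM ATP; series mostly up to about 57 µM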)
Outline: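 HepG2 lysate (IL-1b/TNFa pre-activated) + biotin-GST-cJun 1-79 + anti-pSer73 cJun; cpd titration, 15 min RT; ATP 10 uM start; Tris pH 7.6, MgCl2, DTT, vanadate; beads in EDTA buffer; AlphaScreen.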

[2] = Cell Viability - LYMP2-009 (AID 968);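 further: series mostly up to about 92 µM; cells exposed to compound for 24 h at 37 °C; nearly all actives have a fitted effect of over 55% in size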
[3] = Cell Viability - LYMP2-019 (AID 973);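 further: cells exposed to compound for 24 h at 37 °C; nearly all actives have a fitted effect of over 55% in size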
Outline: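 AC50 values come from Hill-equation modelling of qHTS concentration-response curves, where viability is measured as luciferase-based ATP luminescence in the lymphoblastoid line after 24 hr compound exposure in complete culture medium.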

[4] = Cell Viability - LYMP2-021 (AID 974);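 further: compound exposure lasts 24 hours at 37 °C; nearly all actives have a fitted effect of over 55% in size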; further: potency means the concentration at half of the fitted maximal effect
Outline: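 In qHTS format, compounds are tested against 2500 lymphoblastoid cells per well for 24 h; viable cell number is inferred from ATP-driven luciferase light, and Hill-equation fitting yields AC50 values.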

[5] = Cell Viability - LYMP2-023 (AID 975);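 further: cellular ATP measured by luciferase luminescence as viability proxy; series mostly up to about 92 µM; cells exposed to compound for 24 hours at 37 °C; nearly all actives have a fitted effect of over 55% in size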
Outline: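 In this qHTS, ATP-based luciferase luminescence (CellTiter-Glo) is quantified in human lymphoblastoid cells after 24 hr compound treatment at 37 C; tetraoctylammonium bromide serves as positive control. Concentration-response curves are Hill-fitted to give AC50.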

[6] = Cell Viability - LYMP2-012 (AID 982)
[7] = Cell Viability - LYMP2-016 (AID 984)
Outline: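 Acute toxicity in a Coriell human lymphoblastoid line is scored as loss of intracellular ATP over 24 h of treatment in complete medium. CellTiter-Glo signal is fitted across concentrations with the Hill equation to give AC50.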

[8] = Cell Viability - LYMP2-018 (AID 985); further: nearly all actives have a fitted effect of over 50% in size
Outline: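 In this qHTS viability assay, cells are treated for 24 hr and cellular ATP is quantified by luciferase-based luminescence, with tetraoctylammonium bromide as positive control.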

[9] = Cell Viability - LYMP2-022 (AID 987); further: nearly all actives have a fitted effect of over 55% in size; further: potency means the concentration at half of the fitted maximal effect
Outline: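 In this qHTS cytotoxicity screen, compound titrations were incubated 24 hr at 37 C with human lymphoblastoid cells in complete medium. Luciferase-based ATP luminescence provided the viability signal.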

[10] = Cell Viability - LYMP2-024 (AID 988); further: nearly all actives have a fitted effect of over 60% in size; further: potency means the concentration at half of the fitted maximal effect
Outline: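 Cells at 2500 per well received compound for 24 hr after a 5 hr settling period. Viability was scored by CellTiter-Glo luminescence, with AC50 from Hill fits.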

[11] = Cell Viability - LYMP2-026 (AID 989);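 further: cells exposed to compound for 24 h at 37 °C; nearly all actives have a fitted effect of over 50% in size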
Outline: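 Acute toxicity screen in complete culture medium, with 24 hr compound exposure at 37 C. Viability read as cellular ATP via luciferase reaction, with tetraoctylammonium bromide (6.4pM to 92 uM) as positive control.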

[12] = target: Estrogen receptor (Homo sapiens) (UniProt P03372); assay: qHTS assay for small molecule antagonists of estrogen receptor alpha signaling (AID 588513; active means well fitted curve in the direction sought with a large enough effect in the signal ratio, with a control signal flat, not every such curve was filed as active; the % refers to the signal ratio)
Outline: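 Cells were plated at 5000/well and incubated 4 h at 37 C. Compounds were added as 1:2 dilution series, duplicates. 17-beta-estradiol (0.5nM final) was added for 18 h before CCF4 detection.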

[13] = target: Thyroid hormone receptor beta (Homo sapiens) (UniProt P10828); assay: qHTS assay for small molecule agonists of thyroid hormone receptor beta signaling (AID 588545; calls by dose curve)
Outline: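 In this cell-based screen, titrated compounds act on HEK 293 cells held in medium with 2% charcoal/dextran FBS, NEAA and pyruvate for 18 hrs at 37 C. Responses are expressed relative to T3 (10 nM) as 100% and basal DMSO as 0%.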

[14] = target: Thyroid hormone receptor beta (Homo sapiens) (UniProt P10828); assay: qHTS assay for small molecule antagonists of thyroid hormone receptor beta signaling (AID 588547; active means well fitted inhibition curve with a large enough effect in the signal ratio, with a control signal flat, not every such curve was filed as active; the % refers to the signal ratio;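 further: cells stimulated with 0.4 nM T3 agonist during compound exposure; series mostly up to about 77 µM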); conditions: TR-UAS-bla HEK293, beta-lactamase ratio, antagonist mode, 18 h
Outline: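 TR-UAS-bla GripTite HEK293 cells in 2% charcoal/dextran FBS medium; compounds 0.59 nM to 92 uM with T3 at 0.4nM final, 18 h at 37 C. Beta-lactamase read by CCF4 fluorescence (460/530 nm); Hill fits gave IC50 and efficacy.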

[15] = target: Voltage-gated inwardly rectifying potassium channel KCNH2 (Homo sapiens) (UniProt Q12809); assay: qHTS Assay for Small Molecule Inhibitors of the Human hERG Channel Activity (AID 588834);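 further: lower thallium flux fluorescence means stronger hERG block; nearly all actives have a fitted effect of over 50% in size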; further: potency means the concentration at half of the fitted maximal effect
Outline: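 Cells were infected with hERG-BacMam virus for 4 hrs at room temperature, grown overnight, then seeded at 2000/well. After dye loading and roughly 10 min compound treatment, thallium influx was triggered and fluorescence recorded.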

[16] = qHTS assay for small molecule disruptors of the mitochondrial membrane potential - 5 hr assay (AID 651755; calls by dose curve; further: nearly all actives have a fitted effect of over 40% in size)
Outline: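 Read-out: ratiometric Mito-MPS fluorescence, green monomer (ex 490/em 535) vs red mitochondrial aggregate (ex 540/em 590). HepG2 cells treated 5 hr at 37C before 30 min dye loading.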

[17] = target: Nuclear receptor subfamily 1 group I member 2 (Rattus norvegicus) (UniProt Q9R1A7); assay: qHTS assay for small molecule activators of the rat pregnane X receptor (rPXR) signaling pathway (AID 651751; call rule not given here); conditions: rPXR reporter cells, luciferase (One-Glo), 24 h
[18] = MultiTox-Fluor Cytotoxicity Assay - LYMP1-002 - Dead Cells (AID 960); further: nearly all actives have a fitted effect of over 60% in size
Outline: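 Concentration-dependent increases in membrane-leaked protease activity are quantified in LYMP1-002 cells after 16 hr treatment; values are normalized against DMSO and tetraoctylammonium bromide (15 uM) controls and AC50 derived by Hill modeling.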

[19] = Cell Viability - LYMP2-004 (AID 966); further: nearly all actives have a fitted effect of over 65% in size
Outline: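 Viable-cell number estimated from ATP luminescence (CellTiter-Glo) in 2500 human lymphoblastoid cells/well after 24 hr at 37 C with compound. AC50 fitted to the standard Hill equation.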

[20] = qHTS assay for small molecule activators of the p53 signaling pathway (AID 651743; active means well fitted activation curve with a large enough effect in the signal ratio, not every such curve was filed as active; the % refers to the signal ratio; further: series mostly up to about 92 µM); conditions: HCT-116 p53RE-bla, beta-lactamase FRET ratio, 16 h; activation: stronger effect = higher value
Outline: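 Reporter: beta-lactamase driven by p53 response elements, stably integrated in HCT-116 cells. Cells seeded at 4,000/well, 5 h preincubation, compound (DMSO) 16 h at 37 C; B/G FRET substrate 2 h RT; fluorescence intensity read.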

Chain of Nuclear receptor subfamily 1 group I member 2 (Rattus norvegicus) (Q9R1A7 whole entry, looked up): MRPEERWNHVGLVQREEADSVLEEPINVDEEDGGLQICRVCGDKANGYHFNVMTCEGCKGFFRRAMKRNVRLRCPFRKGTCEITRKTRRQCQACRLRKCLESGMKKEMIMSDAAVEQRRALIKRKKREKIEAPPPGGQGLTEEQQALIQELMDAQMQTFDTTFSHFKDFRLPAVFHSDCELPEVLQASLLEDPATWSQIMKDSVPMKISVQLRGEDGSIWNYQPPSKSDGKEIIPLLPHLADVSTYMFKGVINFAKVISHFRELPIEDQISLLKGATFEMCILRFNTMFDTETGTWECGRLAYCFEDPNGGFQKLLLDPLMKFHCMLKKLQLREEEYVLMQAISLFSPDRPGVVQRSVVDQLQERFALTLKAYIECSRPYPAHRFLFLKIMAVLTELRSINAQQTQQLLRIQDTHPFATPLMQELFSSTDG
Chain of Thyroid hormone receptor beta (Homo sapiens) (P10828 whole entry, looked up): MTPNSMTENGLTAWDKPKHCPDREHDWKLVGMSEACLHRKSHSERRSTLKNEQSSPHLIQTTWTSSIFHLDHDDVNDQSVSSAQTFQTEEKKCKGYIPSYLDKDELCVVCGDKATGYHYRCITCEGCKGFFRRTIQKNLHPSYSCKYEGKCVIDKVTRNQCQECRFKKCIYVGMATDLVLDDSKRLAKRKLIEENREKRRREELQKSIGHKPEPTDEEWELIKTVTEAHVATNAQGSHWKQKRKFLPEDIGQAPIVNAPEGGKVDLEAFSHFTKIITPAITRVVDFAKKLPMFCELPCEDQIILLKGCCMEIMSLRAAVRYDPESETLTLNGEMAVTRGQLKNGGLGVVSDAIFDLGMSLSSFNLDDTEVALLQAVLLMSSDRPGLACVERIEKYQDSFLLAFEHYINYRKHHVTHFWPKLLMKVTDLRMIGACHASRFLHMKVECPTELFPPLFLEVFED
Chain of Voltage-gated inwardly rectifying potassium channel KCNH2 (Homo sapiens) (Q12809 whole entry, looked up): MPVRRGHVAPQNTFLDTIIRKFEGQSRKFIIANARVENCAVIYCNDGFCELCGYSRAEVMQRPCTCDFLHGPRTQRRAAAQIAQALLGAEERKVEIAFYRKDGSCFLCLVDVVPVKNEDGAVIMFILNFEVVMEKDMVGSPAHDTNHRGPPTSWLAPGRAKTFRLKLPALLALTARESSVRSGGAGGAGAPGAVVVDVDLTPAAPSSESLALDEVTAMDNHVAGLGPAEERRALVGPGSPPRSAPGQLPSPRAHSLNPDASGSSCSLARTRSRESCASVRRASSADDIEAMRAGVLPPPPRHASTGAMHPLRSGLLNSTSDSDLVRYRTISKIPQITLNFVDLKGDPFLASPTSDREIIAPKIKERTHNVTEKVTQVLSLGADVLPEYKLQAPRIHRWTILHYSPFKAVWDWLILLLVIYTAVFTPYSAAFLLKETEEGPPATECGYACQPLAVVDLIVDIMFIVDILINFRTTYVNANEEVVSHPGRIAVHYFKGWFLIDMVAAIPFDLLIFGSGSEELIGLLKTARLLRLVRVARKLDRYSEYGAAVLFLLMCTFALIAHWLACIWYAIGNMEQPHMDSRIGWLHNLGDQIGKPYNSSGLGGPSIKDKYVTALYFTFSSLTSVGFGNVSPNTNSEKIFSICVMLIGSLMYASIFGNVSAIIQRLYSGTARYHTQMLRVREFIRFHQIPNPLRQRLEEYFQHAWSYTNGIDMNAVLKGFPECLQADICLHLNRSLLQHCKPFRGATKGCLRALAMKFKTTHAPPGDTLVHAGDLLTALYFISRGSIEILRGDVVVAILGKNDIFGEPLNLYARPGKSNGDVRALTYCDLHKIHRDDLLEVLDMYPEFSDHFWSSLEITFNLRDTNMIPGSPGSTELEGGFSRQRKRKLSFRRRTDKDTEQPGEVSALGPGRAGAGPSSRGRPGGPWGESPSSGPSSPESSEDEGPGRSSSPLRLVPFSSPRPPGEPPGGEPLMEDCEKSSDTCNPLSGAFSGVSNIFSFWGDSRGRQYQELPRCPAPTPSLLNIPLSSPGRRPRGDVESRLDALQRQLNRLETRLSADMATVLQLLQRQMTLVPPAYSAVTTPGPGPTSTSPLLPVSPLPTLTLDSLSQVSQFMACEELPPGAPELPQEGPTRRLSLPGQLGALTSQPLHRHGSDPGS
Chain of Estrogen receptor (Homo sapiens) (P03372 whole entry, looked up): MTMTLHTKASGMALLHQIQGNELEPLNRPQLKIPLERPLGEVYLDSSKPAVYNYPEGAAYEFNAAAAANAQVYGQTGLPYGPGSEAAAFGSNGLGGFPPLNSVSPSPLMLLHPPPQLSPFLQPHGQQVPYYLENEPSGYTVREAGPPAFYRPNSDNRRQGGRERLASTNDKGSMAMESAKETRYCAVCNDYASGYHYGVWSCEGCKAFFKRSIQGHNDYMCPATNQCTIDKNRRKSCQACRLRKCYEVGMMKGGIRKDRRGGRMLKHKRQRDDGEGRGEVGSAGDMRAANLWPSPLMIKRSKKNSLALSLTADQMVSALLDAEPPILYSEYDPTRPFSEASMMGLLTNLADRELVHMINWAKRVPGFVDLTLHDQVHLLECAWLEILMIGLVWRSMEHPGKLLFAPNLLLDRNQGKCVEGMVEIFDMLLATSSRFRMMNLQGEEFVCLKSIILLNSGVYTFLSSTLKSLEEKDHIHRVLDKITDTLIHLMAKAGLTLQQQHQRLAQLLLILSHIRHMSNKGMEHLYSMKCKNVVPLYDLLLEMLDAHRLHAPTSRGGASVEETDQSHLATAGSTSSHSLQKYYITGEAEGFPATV

O=C(Nc1cccc(F)c1)N1CCCC2(CCN(C(=O)Oc3ccccc3)CC2)C1
outcome [1]: inactive

C[N+](C)(C)Cc1ccccc1
Potency [2]: inactive
Potency [3]: inactive
Potency [4]: inactive
Potency [5]: inactive
Potency [6]: inactive
Potency [7]: inactive
Potency [8]: inactive
Potency [9]: inactive
Potency [10]: inactive
Potency [11]: inactive
Potency [12]: inactive
outcome [13]: inactive
activity change % (negative = inhibition) [14]: -5.57% and -5.51%
Potency [15]: inactive
Potency [16]: inactive
max response [17]: -3.63% and -0.669%

c1ccc(OP(Oc2ccccc2)Oc2ccccc2)cc1
outcome [1]: inactive
Potency [18]: inactive
Potency [19]: inactive
Potency [2]: inactive
Potency [3]: inactive
Potency [4]: inactive
Potency [5]: inactive
Potency [6]: inactive
Potency [7]: inactive
Potency [8]: inactive
Potency [9]: inactive
Potency [10]: inactive
Potency [11]: inactive
Potency [12]: inactive
outcome [13]: inactive
activity change % (negative = inhibition) [14]: 5.76%
Potency [15]: inactive
activation [20]: -2.41% and -6.19%
Potency [16]: inactive
max response [17]: 0.576% and -1.05%

Cc1cccc(C#N)c1
Potency [18]: inactive
Potency [19]: inactive
Potency [2]: inactive
Potency [3]: inactive
Potency [4]: inactive
Potency [5]: inactive
Potency [6]: inactive
Potency [7]: inactive
Potency [8]: inactive
Potency [9]: inactive
Potency [10]: inactive
Potency [11]: inactive
Potency [12]: inactive
outcome [13]: inactive
activity change % (negative = inhibition) [14]: 7.42%
Potency [15]: inactive
activation [20]: -3.72%
Potency [16]: inactive
max response [17]: -0.906%

O=NN(CCO)CCO
Potency [18]: inactive
Potency [19]: inactive
Potency [2]: inactive
Potency [3]: inactive
Potency [4]: inactive
Potency [5]: inactive
Potency [6]: inactive
Potency [7]: inactive
Potency [8]: inactive
Potency [9]: inactive
Potency [10]: inactive
Potency [11]: inactive
Potency [12]: inactive
outcome [13]: inactive
activity change % (negative = inhibition) [14]: -10.8%
activation [20]: -2.59%
Potency [16]: inactive
max response [17]: 3.2%

CCOP(=S)(OCC)Oc1ccc([N+](=O)[O-])cc1
outcome [1]: inactive
Potency [18]: inactive
Potency [19]: inactive
Potency [2]: inactive
Potency [3]: inactive
Potency [4]: inactive
Potency [5]: inactive
Potency [6]: inactive
Potency [7]: inactive
Potency [8]: inactive
Potency [9]: inactive
Potency [10]: inactive
Potency [11]: inactive
outcome [13]: inactive
activity change % (negative = inhibition) [14]: 9.15% and -8.55%
Potency [15]: 35.5 µM (active)
activation [20]: -1.79% and -1.31% and 2.7%
Potency [16]: inactive

Nc1c(Cl)c(Cl)nc(C(=O)O)c1Cl
outcome [1]: inactive
Potency [18]: inactive
Potency [19]: inactive
Potency [2]: inactive
Potency [3]: inactive
Potency [4]: inactive
Potency [5]: inactive
Potency [6]: inactive
Potency [7]: inactive
Potency [8]: inactive
Potency [9]: inactive
Potency [10]: inactive
Potency [11]: inactive
Potency [12]: inactive
outcome [13]: inactive
activity change % (negative = inhibition) [14]: -17.9% and -15% and -2.55%
Potency [15]: inactive
activation [20]: -3.11% and -9.55% and -6.83%
Potency [16]: inactive
max response [17]: -1% and -3.34% and -1.89%

Cc1ccc([N+](=O)[O-])cc1C
outcome [1]: inactive
Potency [18]: inactive
Potency [19]: inactive
Potency [2]: inactive
Potency [3]: inactive
Potency [4]: inactive
Potency [5]: inactive
Potency [6]: inactive
Potency [7]: inactive
Potency [8]: inactive
Potency [9]: inactive
Potency [10]: inactive
Potency [11]: inactive
Potency [12]: inactive
outcome [13]: inactive
activity change % (negative = inhibition) [14]: 13% and 10.3%
Potency [15]: inactive
Potency [16]: inactive
max response [17]: 1.14% and -0.13%

Brc1ccc(Oc2cc(Br)c(Br)cc2Br)c(Br)c1
Potency [18]: inactive
Potency [19]: inactive
Potency [2]: inactive
Potency [3]: inactive
Potency [4]: inactive
Potency [5]: inactive
Potency [6]: inactive
Potency [7]: inactive
Potency [8]: inactive
Potency [9]: inactive
Potency [10]: inactive
Potency [11]: inactive
Potency [12]: inactive
outcome [13]: inactive
activity change % (negative = inhibition) [14]: 8.45% and -8.42%
Potency [15]: inactive
activation [20]: -4.19%

C=CC(N)=O
Potency [18]: inactive
Potency [19]: inactive
Potency [2]: inactive
Potency [3]: inactive
Potency [4]: inactive
Potency [5]: inactive
Potency [6]: inactive
Potency [7]: inactive
Potency [8]: inactive
Potency [9]: inactive
Potency [10]: inactive
Potency [11]: inactive
Potency [12]: inactive
activation [20]: -1.86% and -1.05% and 3.38%
Potency [16]: inactive
max response [17]: 2.43% and 2.67% and -1.89%

COc1ccc(NC(=O)N2CC3(CCN(C(=O)Oc4ccccc4)CC3)C2)cc1
outcome [1]: inactive

C=CC(C)=O
Potency [18]: inactive
Potency [19]: inactive
Potency [2]: inactive
Potency [3]: inactive
Potency [4]: inactive
Potency [5]: inactive
Potency [6]: inactive
Potency [7]: inactive
Potency [8]: inactive
Potency [9]: inactive
Potency [10]: inactive
Potency [11]: inactive
Potency [12]: inactive
Potency [15]: inactive
activation [20]: -2.21%
Potency [16]: inactive
max response [17]: 1.84%

CC(C)(C)OO
outcome [1]: inactive
Potency [18]: inactive
Potency [19]: inactive
Potency [2]: inactive
Potency [3]: inactive
Potency [4]: inactive
Potency [5]: inactive
Potency [6]: inactive
Potency [7]: inactive
Potency [8]: inactive
Potency [9]: inactive
Potency [10]: inactive
Potency [11]: inactive
outcome [13]: inactive
activity change % (negative = inhibition) [14]: 4.81% and -2.74%
Potency [15]: inactive
activation [20]: 0.296%
Potency [16]: inactive
max response [17]: 1.05% and -0.992%

BrCCBr
outcome [1]: inactive
Potency [18]: inactive
Potency [19]: inactive
Potency [2]: inactive
Potency [3]: inactive
Potency [4]: inactive
Potency [5]: inactive
Potency [6]: inactive
Potency [7]: inactive
Potency [8]: inactive
Potency [9]: inactive
Potency [10]: inactive
Potency [11]: inactive
Potency [12]: inactive
outcome [13]: inactive
activity change % (negative = inhibition) [14]: -9.28%
Potency [15]: inactive
activation [20]: -3.11% and 0.969%
Potency [16]: inactive
max response [17]: 2.8% and -1.13%

Clc1nc(Cl)nc(Cl)n1
outcome [1]: inactive
Potency [18]: inactive
Potency [19]: inactive
Potency [2]: inactive
Potency [3]: inactive
Potency [4]: inactive
Potency [5]: inactive
Potency [6]: inactive
Potency [7]: inactive
Potency [8]: inactive
Potency [9]: inactive
Potency [10]: inactive
Potency [11]: inactive
Potency [12]: inactive
outcome [13]: inactive
activity change % (negative = inhibition) [14]: -1.04%
Potency [15]: inactive
activation [20]: -4.73% and -1.27%
Potency [16]: inactive
max response [17]: -1.06% and -1.98%

O=C(Oc1ccccc1)N1CCC2(CC1)CN(Cc1ccncc1)C2
outcome [1]: inactive

C=C(C)C#N
outcome [1]: inactive
Potency [18]: inactive
Potency [19]: inactive
Potency [5]: inactive
Potency [6]: inactive
Potency [8]: inactive
Potency [12]: inactive
outcome [13]: inactive
activity change % (negative = inhibition) [14]: -13.7% and -1.19%
Potency [15]: inactive
activation [20]: -0.28% and -1.48%
max response [17]: 2.68% and -1.1%

CC(C)(OO)c1ccccc1
outcome [1]: inactive
Potency [18]: inactive
Potency [4]: 50.1 µM (active)
Potency [7]: inactive
Potency [9]: 39.8 µM (active)
Potency [10]: 31.6 µM (active)
Potency [11]: inactive
Potency [12]: inactive
outcome [13]: inactive
activity change % (negative = inhibition) [14]: 14.1% and -10.7%
Potency [15]: inactive
activation [20]: 0.437% and -4.93%
Potency [16]: inactive
max response [17]: 7.13% and -0.342%
